# Compounds without any hit were thinned out: in the full panel of roughly 83,000, 20% have a hit.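 Note: values are percent growth. 100 is the growth of untreated cells, values between 100 and 0 indicate rising inhibition; between -100 and 0 indicates cell death.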 Unmarked numbers belong to inactive results. Activity calls are given as the source filed them.
# Tested on: OVCAR-5 ovarian
# Experiment: NCI-60 one-dose screen, 48 h (100 = growth as untreated, 0 = no growth, -100 = all killed)
# Details: 10 µM unless noted
# Description: Growth inhibition of the OVCAR-5 human tumor cell line is measured as a screen for anti-cancer activity. Cells are grown in 96 well plates and exposed to the test compound for 48 hours. Compounds are tested at a single concentration, which is 10^-5 M for most compounds. The reported endpoint is percent growth (GI% or GIPRCNT), where numbers from 0 - 100% represent growth inhibition, and numbers from -100% - 0 represent cell death. For example, a value of 40 represents 60% growth inhibition. A value of 0 means no net growth occurred over the course of the experiment. A value of -40 indicates 40% of cells at the beginning of the experiment died by the end of the experiment. A value of -100 means all cells are dead at the end of the experiment.
# NCI-60 Human Tumor Cell Lines Screen was performed using the standard one-dose NCI protocol, which is described in more detail at https://dtp.cancer.gov/discovery_development/nci-60/default.htm.
# Compounds with GIPRCNT values below 10 were considered active. Activity score was based on GIPRCNT using the following formula: […]
# Score is 0 for GIPRCNT values of 100 or above, 50 for GIPRCNT values of 0, and 100 for GIPRCNT values of -100.
row,Structure (SMILES),growth
1,C=C1c2nc3ccccc3n2C=C(c2ccc(OC)cc2)N1Cc1ccccc1,101%
2,NC(=O)c1cc(Cl)ccc1NC(=O)/C=C/c1ccccc1,54.6%
3,CCc1nnc(CNc2ccc(Cl)cc2)o1,95.6%
4,C=CCSSC1N=CNc2nc[nH]c21 (stereo not given),42.7%
5,O=C1NC(=O)C(c2ccc(Cl)cc2Cl)N1 (stereo not given),106%
6,O=C1c2cc3c(cc2-c2c1c1ccc(F)cc1c(=O)n2C[C@H](O)[C@@H](O)[C@H](O)CO)OCO3,-29.8% (active)
7,COc1ccc(CCNc2nc(SC)nc(-c3cccc([N+](=O)[O-])c3)c2C#N)cc1OC,87.5%
8,CCOC(=O)c1c(C)oc2ncnc(N3CCN(C(=S)Nc4ccccc4)CC3)c12,90%
9,O=[N+]([O-])c1ccccc1/C=N\NC(=S)N/N=C/c1ccccc1[N+](=O)[O-],86.4%
10,CC(C)C[C@@H](NC(=O)[C@@H](Cc1ccccc1)NC(=O)c1cnccn1)B1Oc2ccc(C[C@H](NC(=O)[C@H](Cc3ccc4c(c3)OB([C@@H](CC(C)C)NC(=O)[C@@H](Cc3ccccc3)NC(=O)c3cnccn3)O4)NC(=O)[C@@H](N)CC3CCC4OB([C@@H](CC(C)C)NC(=O)[C@@H](CC5CCCCC5)NC(=O)C5CNCCN5)OC4C3)C(=O)NCCCC[C@@H]3NC(=O)[C@@H](Cc4ccccc4)NC(=O)[C@H](CC(=O)O)NC(=O)CNC(=O)[C@H](CCCNC(=N)N)NC3=O)cc2O1 (stereo not given in full),-31% (active)
11,CCCCCCN(CCCCCC)C(=N)c1ccnc2ccccc12,77.4%
12,Cn1cc(-c2nonc2-c2c[nH]c3ccc(F)cc23)c2cccnc21,90.9%
13,Cn1cc(C(=O)c2nc(-c3c[nH]c4ccc(F)cc34)no2)c2cc(F)ccc21,95.5%
14,Oc1ccccc1-c1nnc(CNc2ccc(Cl)cc2)o1,64%
15,NC(=O)c1cc(I)ccc1NC(=O)/C=C/c1ccccc1Cl,38.2%
16,CN(C)c1ccc(N=Nc2ccccn2)c(O)c1,68.6%
17,O=C(Nc1ccccc1Cl)c1ccc(NC2=C(Cl)C(=O)N(C3CCCCC3)C2=O)cc1,109% [30 µM]
18,O=C1c2cc3c(cc2-c2c1c1ccc(F)cc1c(=O)n2CCCNCCO)OCO3,-59.4% (active)
19,CCOC(=O)n1cc(-c2nonc2-c2cn(C)c3ncccc23)c2cc(F)ccc21,87.7%
20,COc1cccc(-c2nc3sccn3c2-c2ccnc(NCCCNS(=O)(=O)c3cccc(Cl)c3)c2)c1,78.9%

row,Structure (SMILES),growth
1,N#Cc1c(-c2ccc(Cl)cc2)nc(N/N=C/c2cccc(Br)c2)nc1N1CCOCC1,82%
2,C=C1c2nc3ccccc3n2C=C(c2cccc(Cl)c2)N1Cc1ccc(OC)cc1,35.3%
3,CC(=O)c1nc2ccccc2n1CC(=O)c1cccc(Cl)c1,47.5%
4,Cn1c(O)c(N=NC(=O)c2cc(-c3ccccc3)on2)c2ccccc21,102%
5,CC(C)n1c(/C=C/[C@@H](O)C[C@@H](O)CC(=O)O)c(-c2ccc(F)cc2)c2ccccc21,85.8%
6,COc1cc(C2CC(=O)c3ccccc3N2)cc(OC)c1OC (stereo not given),103%
7,Cn1cc(C(=O)c2nc(-c3c[nH]c4ccc(Br)cc34)no2)c2cc(F)ccc21,99.3%
8,O=C1Nc2c(ccc(Cl)c2Cl)/C1=C\c1cc(C(F)(F)F)cc(C(F)(F)F)c1,-28.8% (active)
9,Oc1ccc(N=Cc2ccccc2O)cc1,87.3%
10,COc1cc(/C=C/c2cc(O)c3cc(C(C)=O)c(=O)oc3c2)cc2c1O[C@]1(C)CC[C@@H](O)C(C)(C)[C@H]1C2,70.6%
11,FC(F)(F)Oc1ccc2nc3nc4ccc[nH]c4cc3c2c1,115%
12,COc1cc(C(=O)Oc2ccccc2OC(=O)c2cc(OC)c(OC)c(OC)c2)cc(OC)c1OC,97.4%
13,CC1=C/C(=C(\c2ccc(N(C)C)cc2)c2ccc([N+](C)(C)C)cc2)C=CC1=[N+](C)C,115%
14,O=S(=O)(Nc1ccc(Cl)c(F)c1)c1ccc(-c2cnc(C3CC3)o2)cc1,35.8%
15,COc1cc2c(cc1-c1c(C)noc1C)ncc1nc(-c3ccccn3)n([C@H](C)COC(F)F)c12,76.6%
16,CC1(C)CC[C@]2(C(=O)Nc3ccccn3)CC[C@]3(C)C(=CC[C@@H]4[C@@]5(C)C/C(=C/c6cccnc6)C(=O)C(C)(C)[C@@H]5CC[C@]43C)[C@H]2C1,56.4%
17,COc1ccccc1Nc1nc(-c2cc3cccc(C(F)(F)F)c3oc2=O)cs1,67%
18,COc1ccc(-c2nc3ccc(-c4nc5ccc(N6CCN(c7ccccc7)CC6)cc5[nH]4)cc3[nH]2)cc1OC,-44.1% (active)
19,Cc1ccc(OC(=O)c2ccc(Cl)cc2)cc1,97%
20,COc1ccc2nc(NC(=O)CSc3nnc4n3S(=O)(=O)c3ccccc3N4c3ccccc3)sc2c1,94.2%
